The sample as a whole holds a higher share of hits than the screen did.
Pf Dd2 inh: inhibitors of Plasmodium falciparum Dd2 growth. 120,000 tested, 4.3% active. P. falciparum Dd2 growth, SYBR Green, 72 h. Potency, µM (top dose mostly 28.9 µM), actives largely listed as inhibitors; active = well fitted inhibition curve with a large enough effect; note: nearly all actives have a fitted effect of over 65% in size
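Readout: SYBR Green fluorescence, 485 nm excitation, 535 nm emission, after ~16 h lysis at 37C. Before that, Dd2-infected red cells (2.5% hematocrit) grew 72 h with compound, 29 uM top final concentration.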
Each line names hits and unclear results; the compound was inactive in the other large screens.

O=C(O)Cn1ccc2cc(OCC3CCN(C(=O)OC4CCCC4)CC3)cnc21	none
Cc1onc(C(=O)NC2CCc3n[nH]c(=O)n3CC2)c1COc1ccccc1 (stereo not given)	none
O=C1[C@H]2CN(Cc3ccccc3Cl)C[C@H]2C(=O)N1Cc1ccc2c(c1)OCO2	none
CCCCc1ccc(NC(=O)CN2C(=O)NC(c3ccc(C)cc3)C3=C2COC3=O)cc1 (stereo not given)	none
Cc1nnnn1CC(=O)N1CCCC(c2ccccc2)(c2ccccc2)C1	none
COc1ccccc1C(=O)N1CCCCCC1CN1CCc2ccccc2C1 (stereo not given)	none
COc1ccccc1N1CCN(C(=O)Nc2cn(CC(C)C)c(=O)c3ccccc23)CC1	none
O=[S+]1([O-])NCC2(CCN(CC3CCCCC3)C2)Nc2ccccc21 (stereo not given)	Pf Dd2 inh 4.5µM
Cn1nc(C2CCN(C(=O)CC3CCCC3)CC2)c2c1CCOC2	none
Fc1ccccc1-c1cnc2n[nH]c(-c3ccc4c(c3)OCO4)c2n1	none
COc1ccc(-c2ccnc(N[C@H]3CO[C@H]4[C@@H]3OC[C@H]4OC(=O)Nc3cccc(C(C)=O)c3)n2)cc1	none
C[C@]1(CO)[C@H]2Cc3sc(NC(=O)c4ccc(F)cc4)nc3[C@@H](CC(=O)O)[C@]2(C)CC[C@H]1O	none
Cc1ccc(NC2CCCN(C(=O)c3ccc(F)c(F)c3)C2)cc1C (stereo not given)	none
CCN(CC)S(=O)(=O)NC1CCCN(CCCc2ccccc2)C1 (stereo not given)	none
Cc1cc(CNC(=O)c2cc(-c3ccco3)nc3c(Cl)cccc23)no1	Pf Dd2 inh 8.9µM
Cc1noc2c(NC3CCN(C)CC3)cc(-c3ccc(F)cc3)nc12	none
O=[S+]1([O-])NCC2(CCN(Cc3ccc(OC(F)(F)F)cc3)CC2)Nc2ccccc21	none
CCN1CCN(C2(C(=O)NCCc3ccccc3)Cc3ccccc3C2)CC1	Pf Dd2 inh 5µM
Cn1cnnc1-c1nn(C)c2c1CN(C(=O)c1n[nH]c(=O)c3ccccc13)CC2	none
COc1ccc(OC)c(NC(=O)c2c(NCc3ccc(C)o3)sc3c2CCC(C)C3)c1 (stereo not given)	Pf Dd2 inh 11µM
Cc1ccccc1C(=O)N1CCC2(C1)C(=O)N(CCc1ccccc1)c1ccccc12 (stereo not given)	none
CC(=O)c1ccc(N2CCN(C(=O)c3cc4n(n3)CC(c3ccc(Cl)cc3)OC4)CC2)cc1 (stereo not given)	none
CCOC(=O)c1c(NC(=O)c2ccc(S(=O)(=O)N(CCOC)CCOC)cc2)sc2c1CC(C)(C)NC2(C)C	Pf Dd2 inh 10µM
O=C(N[C@H]1[C@@H]2CCO[C@@H]2[C@@H]1C1CCCC1)c1ccccc1OC(F)F	none
CC(C)NC(=O)NCc1nnc2n1C(C(=O)NCCc1ccc(Cl)cc1)CC2 (stereo not given)	none
O=C1NCCCCCN(C(=O)Nc2ccccc2F)[C@H]2CCCC[C@@H]12	none
CN(C)c1ccc(-c2nnc([C@H]3CCN(Cc4ccccc4F)C3)o2)cc1	none
CCC(CC)n1nc(C)cc1NC(=O)CCCn1cnc2ccccc2c1=O	none
CCCc1ccc(S(=O)(=O)N2CCC(c3nnc(-c4cccc(C)c4)o3)CC2)cc1	Pf Dd2 inh 11µM
Cc1cccnc1NCCNc1nc(C(C)C)nc2c1cnn2C	none
Cc1nc(CN2C(=O)OC3(CCN(CCCc4ccccc4)CC3)C2(C)c2ccccc2)cs1 (stereo not given)	none
CCOc1cccc(CNC(=O)c2noc(-c3ccc(C)cc3)n2)c1	none
Cc1ccc(S(=O)(=O)NCC2(C)CCOCC2)c(C)c1	none
COc1ccc(C(=O)Nc2ccc3nc4c(c(Nc5ccc(OC)c(OC)c5)c3c2)CCCC4)c(OC)c1	none
CCOC(=O)c1sc(NC(=O)c2nc(SC)ncc2Cl)c(C(=O)OCC)c1C	none
COc1ncccc1-c1ncc2c(n1)OCCN(c1cccc(C(F)(F)F)c1)C2=O	none
COc1cccc(C(=O)NCC2CCCN(Cc3cnn(C)c3C)C2)c1OC (stereo not given)	none
O=C(Nc1ccc(Cl)cc1)N1CCn2c(nnc2-c2ccccc2)C1	none
O=C(CN1CC2CC(C1)[C@H]1CCCC(=O)N1C2)NCc1cccc(Cl)c1 (stereo not given in full)	none
Cc1nc(-c2c3n(c(=O)n(CC(=O)c4ccc(Cl)cc4)c2=O)CCCC3)no1	none
COc1ccc(CN2CCOC[C@H](Oc3ccccc3)C2)cc1	Pf Dd2 inh 7.08µM
Cc1nnc(N2CCCC(C(=O)NCc3ccccc3)C2)c2nn(-c3ccccc3)c(C)c12 (stereo not given)	none
CN(CC(=O)N1CCc2c(c(-c3nncn3-c3ccccc3)nn2C)C1)S(=O)(=O)c1cnc[nH]1	none
CC(C)c1ccc(-n2cc(CN3CCCC(O)(CN(C)C)C3)cn2)cc1 (stereo not given)	Pf Dd2 inh 6.3µM
O=C(C1CCCO1)N1CCc2[nH]nc(C(c3ccccc3)c3ccccc3)c2C1 (stereo not given)	none
Cc1cc(C(=O)N(CCC(=O)NCCC(C)C)CCC(C)C)c(C)o1	Pf Dd2 inh 11µM
O=C(C1CCCC1)N1CC2(CCN(Cc3c[nH]c4ccccc34)CC2)Cc2ccccc21	Pf Dd2 inh 4.5µM
CCc1cc(NCc2nc(-c3ccncc3)n[nH]2)n2nc(C)c(C)c2n1	none
O=C(c1ccc(Cl)cc1)N1C[C@@H](CO)[C@H](c2nc(C3CC3)no2)C1	none
CCOc1ccc(NC(=O)N2CCc3cc(OC)c(OC)cc3C2CNC(C)=O)cc1 (stereo not given)	none
CC1=Nc2cc(C(=O)NC3CCCC3)ccc2Sc2ccc(C)cc21	none
Cc1cccc(N2C(=O)C(CC(=O)Nc3cccc(F)c3)N(CCc3ccncc3)C2=O)c1 (stereo not given)	none
Cc1ccc(CN2CCCc3nc(C)nc(-c4ccc(O)cc4)c3C2)cc1	Pf Dd2 inh 2.82µM
Cc1cccc(N2CCN(c3nc4ccccc4c4nnc(C)n34)CC2)c1C	Pf Dd2 inh 0.89µM
O=C(Nc1cccc(C(F)(F)F)c1)c1cnc2c(c1)N(Cc1ccccc1)CCC2	none
O=C(Cc1cccnc1)N[C@H]1CCOC[C@H]1C1CCOCC1	none
O=C(NCc1ccccc1)c1ccc(CN2C(=O)NC3(CCS(=O)(=O)CC3)C2=O)cc1	none
O=C(CCc1n[nH]c2c1CCCC2)N1CC[C@H]2CNC[C@H]21	none
CC(C)c1noc(-c2cn(C3CCN(C(=O)c4cccc(C(F)(F)F)c4)C3)nn2)n1 (stereo not given)	Pf Dd2 inh 10µM
O=[S+]([O-])(c1cccs1)N1CC(Oc2ccc(F)cc2F)C1	none
Cc1cccc(OCC(=O)Nc2nc3c(s2)CC(C(C)(C)C)CC3)c1C (stereo not given)	none
COc1ccc(CN2C(=O)COC[C@H]2C(=O)NCc2ccc(Cl)cc2)c(OC)c1	none
O=C(C1CCCCC1)N1CCC(OC2CCN(Cc3ccccc3)CC2)CC1	none
Cc1ccccc1C(=O)N1CCC(C(=O)Nc2ccc(F)cc2F)CC1	none
